Source: PubChem BioAssay AID1259415 (National Center for Advancing Translational Sciences (NCATS), 2018)
“And” between values parts separate entries of the source, which are not always exact repeats. Identical values can stand only once. Among all 410,000 compounds or so, about 18,000 (4.4%) were called active. About 7% were inconclusive and are not listed. Cut-off read from the data, not from the text of the source: active = activity change below about -60%; inconclusive = no clear call, values can overlap the other calls; inactive = above about -39%. The list comes from a sample in which actives are over-represented; it also holds similar structures and randomly drawn compounds. Some structures have more than one record in an assay (separate samples or runs), and their calls can disagree.

assay: qHTS Assay for inhibitors of the human cytomegalovirus (HCMV); settings: HFF cells, HCMV-luciferase reporter, 72 h; at 57.5 µM; stronger effect = lower value
Method in brief: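 Inhibition of viral replication was scored as loss of reporter luminescence in HFFs infected with HCMV-luciferase (MOI 1 PFU/cell) for 72 h; compounds tested at 2 doses, normalized to buffer and Salinomycin controls.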
% is set by controls: 0 for no effect and ±100 for the full control effect.

SMILES	activity change, negative = inhibition
CCCCc1nn2c(=O)cc(COC(=O)c3cccc(NC(=O)COc4ccccc4)c3)nc2s1	31.4% (inactive)
O=C(COC(=O)c1ncc(Cl)c(Cl)c1Cl)NCc1ccccc1	11.2% (inactive)
Cc1nn(-c2ccc(N3CCCCC3)nn2)c(C)c1CCC(=O)NCc1ccccc1F	-16.6% (inactive)
CC(=O)N/C(=N/c1nc(C)cc(C)n1)Nc1ccc(F)cc1F	-32.1% (inactive)
CC(C)CCN(C(=O)c1csnn1)C(C(=O)NC1CCCC1)c1ccccc1 (stereo not drawn)	19.1% (inactive)
Cn1c(=O)n(Cc2c(F)cccc2Cl)c(=O)c2c1nc1n2CCN1c1ccc(F)cc1	17.8% (inactive)
CCOC(=O)C(C)Sc1nnc(CSc2nc3nc(C)cc(C)n3n2)o1 (stereo not drawn)	-27.1% (inactive)
O=C(NC1CCCCCC1)C1CCN(C(=O)c2ccc(Cl)cc2)CC1	-37.2% (inactive)
COC(=O)c1cc(NC(=O)c2sc3ccccc3c2Cl)cc(C(=O)OC)c1	5.87% (inactive)
CCOc1ccc(NC(=O)Cn2c(C)ccc(C#N)c2=O)cc1	-3.22% (inactive)
Cc1cc(=O)n2[nH]c(-c3sccc3-n3c(C)ccc3C)cc2n1	-64.1% (active)
CC1=CC(=Cc2sc3ccccc3[n+]2C)C=C(C)O1	-100% (active)
CCOc1cc(C2C(C(=O)OC)=C(C)NC3=C2C(=O)c2ccccc23)ccc1O (stereo not drawn)	-8.78% (inactive)
COc1ccc(CC(=O)Nc2nnc3n2CCS3)cc1OC	1.77% (inactive)
CC(C)c1nccn1S(=O)(=O)c1cc([N+](=O)[O-])ccc1Cl	-7.9% (inactive)
Cc1ccc(Nc2cc(C)nc3c(C)ccc([N+](=O)[O-])c23)cc1	-65.6% (active)
COC(=O)C[C@H]1C=C[C@H](NC(=O)c2ccc(F)cc2)[C@@H](CO)O1	21.6% (inactive)
CC(C)N1CCc2c(sc(NC(=O)Cc3ccccc3)c2C#N)C1	-9.26% (inactive)
Cc1nc2ccccc2nc(=O)c1NNc1ccc([N+](=O)[O-])cc1	4.07% (inactive)
Cc1cc(C)cc(OCC(=O)Nc2c(C(=O)c3ccccc3)oc3ccccc23)c1	0.353% (inactive)
COc1ccc(Br)cc1C1CC(=O)Nc2c1c(C)nn2-c1nc(C)cc(C)n1 (stereo not drawn)	-4.09% (inactive)
CCOc1cccc2c1N[C@@H](c1ccc(C(=O)O)cc1)[C@H]1CC=C[C@@H]21	-5.85% (inactive)

SMILES	activity change, negative = inhibition
COc1ccc(CCNC(=O)NS(=O)(=O)c2ccc(C)cc2)cc1OC	12.4% (inactive)
CC(=O)Nc1cc(-c2ccc(N3CCN(C)CC3)cc2)cn2c(-c3cccc(C(=O)N(C)C)c3)cnc12	8.54% (inactive)
COc1ccccc1C(=O)N1O[C@]23C=C[C@]14C[C@@H](O)CC[C@]4(C)C2CC[C@]1(C)[C@@H]([C@H](C)/C=C/[C@H](C)C(C)C)CC[C@H]13 (stereo partly drawn)	27.5% (inactive)
O=C(NCc1ccncc1)C(=O)NCc1ccco1	-17.8% (inactive)
Cc1cccc(CS(=O)(=O)c2ncc(Cl)c(C(=O)Nc3ccc(F)cc3)n2)c1	-110% (active)
O=C(NCCN1C(=O)S/C(=C\c2cccnc2)C1=O)c1ccc(S(=O)(=O)N2CCCC2)cc1	3.64% (inactive)
CC(=O)Oc1ccc(N(C(C)=O)S(=O)(=O)c2ccc3ccccc3c2)cc1Br	-69.6% (active)
COc1cccc(NC(=O)N2CCCC2C(=O)NC2CCCCC2)c1 (stereo not drawn)	-32.8% (inactive)
CCOc1ccc(CNC(=O)c2ccc3nc(CC)c(CC)nc3c2)cc1OC	-2.8% (inactive)
CCOc1ccccc1CNC(=O)c1cnc2c(-c3ccc(OCC)c(OCC)c3)c(C)nn2c1C	-3.31% (inactive)
CC(=O)c1cccc(NC(=O)CSc2nc3c(c(=O)[nH]2)CCC3)c1	-2.89% (inactive)
Cc1nnc(SCC(=O)NCc2ccccc2Cl)c2nn(-c3ccccc3)c(C)c12	-12.6% (inactive)
COc1ccnc(Oc2ccccc2)n1	5% (inactive)
CSc1cccc(NC(=O)CN2C(=O)CCc3cc(S(=O)(=O)N4CCCCC4)ccc32)c1	23.2% (inactive)
Cc1[nH]c2ccccc2c1[N+](=O)[O-]	6.63% (inactive)
O=S(=O)(c1ccc(Br)c2ccccc12)N1CCOCC1	-15% (inactive)
Cc1cccc(N(CC(O)CN(C)C)S(=O)(=O)c2ccccc2)c1 (stereo not drawn)	-26.4% (inactive)
Cc1ccc(NC(=O)C(=O)NCC(c2cccnc2)N2CCOCC2)cc1 (stereo not drawn)	-12.5% (inactive)
COc1cc(Cl)c(C)cc1NC(=O)CCc1nc2cccnc2n1Cc1cccs1	11% (inactive)
O=C(c1ccc2c(c1)N(Cc1ccccc1)C(=O)c1ccccc1S2(=O)=O)N1CCC(Cc2ccccc2)CC1	4.82% (inactive)
Cn1c(=O)c2c(nc(Oc3ccc(C#N)cc3)n2Cc2ccc(Cl)cc2Cl)n(C)c1=O	-9.46% (inactive)
CCC(C)(C)NC(=O)CN(C(=O)C(=O)Nc1ccc2c(c1)OCCO2)C(C)(C)CC	21.3% (inactive)

SMILES	activity change, negative = inhibition
Cc1cc(C(=O)OCC(=O)c2c(N)n(C)c(=O)n(C)c2=O)c(C)o1	-20.6% (inactive)
C=CCn1c(C)cc(C2=NNC(=NCC)SC2)c1C	-99.5% (active)
CSc1nnc(NC(=O)c2nc(S(=O)(=O)Cc3ccc(C)cc3)ncc2Cl)s1	-102% (active)
COc1ccccc1Cc1nc2ccccc2nc1SCC(=O)N1CCCc2ccccc21	8.07% (inactive)
CCOc1cc(CNC(=O)c2sc3ncnc(N(C)C4CCCCC4)c3c2C)ccc1OC	-22.8% (inactive)
CC(=O)c1ccc(NC(=O)CCNS(=O)(=O)c2cc(Br)cnc2N)cc1	31.8% (inactive)
COc1ccc(Cl)cc1NC(=O)Cn1nc(-c2ccc(C)cc2)n(C)c1=S	3.99% (inactive)
O=C(NCCc1ccc(C(F)(F)F)cc1)c1ccc2c(c1)OCO2	-38.1% (inactive)
CCc1cnc2c(c1SCC(=O)N1CCC(C)CC1)c(=O)n(C)c(=O)n2C	-18.2% (inactive)
Cc1ccc(S(=O)(=O)N(C)C)cc1NC(=O)COC(=O)c1c(C)noc1C	-108% (active)
COc1ccc2[nH]c3c(C)c4cc[n+](C)cc4c(C)c3c2c1	-97.6% (active)
Cc1ccc(NC(=O)Cn2cnc3nc4c(cc3c2=O)CCCC4)cc1Cl	19.1% (inactive)
Cc1ccc(S(=O)(=O)Oc2ccc(/C=N/NC(=O)c3c(Cl)cnn3C)cc2)cc1	22% (inactive)
CCCCN(C)S(=O)(=O)c1ccc(C(=O)Nc2sc3c(c2C(N)=O)CC(C)(C)NC3(C)C)cc1	-1.57% (inactive)
O=C(C1CCN(Cc2ccc(Cl)cc2)CC1)N1CCN(Cc2ccc3c(c2)OCO3)CC1	-63% (active)
CCc1ccc(NC(=O)C(C)OC(=O)/C=C/c2cccc([N+](=O)[O-])c2)cc1 (stereo not drawn)	7.98% (inactive)
CCS(=O)(=O)c1ccc2c(c1)N(S(=O)(=O)c1ccccc1)CC(C(=O)O)O2 (stereo not drawn)	4.24% (inactive)
COc1ccc(-c2c3c(=O)n(C)c(=O)n(C)c3c3c(C)nc4ccccc4n23)cc1	6.41% (inactive)
CC(C)c1ccc(S(=O)(=O)Nc2ccc(O)c(Sc3nc4ccccc4s3)c2)cc1	-0.0854% (inactive)
CCn1cc2nc(SCc3cccc(F)c3)n(CCc3ccccc3)c(=O)c2n1	-35.3% (inactive)
O=C(CCc1ccc(S(=O)(=O)N2CCOCC2)cc1)OCC(=O)c1ccc(Br)cc1	49% (inactive)
CC(C)c1ccc(S(=O)(=O)N2CCC3(CC2)OCCO3)cc1	-60.4% (active)

SMILES	activity change, negative = inhibition
COC(=O)c1c(NC(=O)c2ccc(S(=O)(=O)N3CCOCC3)cc2)sc2c1CCN(C(C)C)C2	-4.29% (inactive)
O=C(Nc1cc(C(F)(F)F)ccc1Cl)c1cc2nc(-c3ccc4c(c3)OCO4)cc(C(F)(F)F)n2n1	4.65% (inactive)
Cc1ccc(N2C(=O)C3C4C=CC(CC4)C3C2=O)cc1Cl (stereo not drawn)	2.41% (inactive)
COc1ccc(N2CCN(C(=S)Nc3ccc(S(N)(=O)=O)cc3)CC2)cc1	9.64% (inactive)
Cc1cc(Br)ccc1NC(=O)Cn1cnc2sc(C)c(S(=O)(=O)N3CCN(C)CC3)c2c1=O	0.161% (inactive)
CCOc1ccc2nc(N3CCCC(C(=O)Nc4cc(C)ccc4C)C3)sc2c1 (stereo not drawn)	69.3% (inactive)
O=C(CSc1ccccc1)Nc1cccc(S(=O)(=O)N2CCCCC2)c1	-4.82% (inactive)
COc1ccc(CCn2c(=N)c(C(=O)NCc3ccco3)cc3c(=O)n4cccc(C)c4nc32)cc1	-83.4% (active)
COc1cccc(NC(=O)C(=O)NCC(c2ccc3c(c2)OCO3)N2CCN(C)CC2)c1 (stereo not drawn)	44% (inactive)
O=C(COC(=O)c1cc(S(=O)(=O)N2CCOCC2)ccc1F)NC1CC1	-20.2% (inactive)
COc1ccc(C(=O)COC(=O)CCCC(=O)Nc2cc(C(F)(F)F)ccc2Cl)cc1	-1.47% (inactive)
Cc1ccc(C(=O)Nc2ccc(OCc3cc(=O)n4c(C)csc4n3)cc2)cc1	13.5% (inactive)
O=C(/C=C\c1ccc2c(c1)OCO2)NC1(C(=O)Nc2ccc3c(c2)OCCO3)CCCCC1	-87.5% (active)
O=C(/C=C/c1cccc([N+](=O)[O-])c1)NCCSCc1ccco1	-19.7% (inactive)
O=C(CN1C(=O)c2ccccc2S1(=O)=O)N1CCc2ccccc21	-93.9% (active)
Cc1ccc(S(=O)(=O)N(C)C)cc1NC(=O)COC(=O)C1COc2ccccc2O1 (stereo not drawn)	19% (inactive)
COc1ccc(OC)c(NC(=O)CSC2=Nc3ccccc3C3=NC(CC(=O)NCCc4ccccc4)C(=O)N23)c1 (stereo not drawn)	3.26% (inactive)
Cn1c(C(=O)Nc2cccc(C(F)(F)F)c2)cc2c(=O)n3ccccc3nc21	63.8% (inactive)
CC1CCCCN1CCCNC(=O)Cn1ncc2c([nH]c3ccccc32)c1=O (stereo not drawn)	25.9% (inactive) and 24.1% (inactive)
COc1ccccc1N(CC(=O)N1CCCCC1)S(=O)(=O)c1ccccc1	-0.178% (inactive)
CCCCN1CC(c2nc3ccccc3n2CCCCOc2ccc(C)cc2C)CC1=O (stereo not drawn)	-105% (active)
CCOC(=O)C1=C(C)NC(C)=C(C(=O)OCC)C1c1ccccn1	1.28% (inactive) and -98.9% (active)
